Results from paper PMC7819943, “Rice protein-binding microarrays: a tool to detect cis-acting elements near promoter regions in rice”.
Over roughly 68,000 sequences, “fluorescence intensity (a.u.)” has its median near 9,100; the highest 2% begin near 16,000. Only a selection was taken, and the highest values are over-represented in it overall.

molecular target: OsWRKY34 (Oryza sativa, UniProt Q0JBA9 1-250); experiment: protein-binding microarray (RPBM); PBS, 2% BSA, 51.3 ng/ul salmon testes DNA, 50 uM zinc acetate, 200 nM TF, 25 C, 1 h; high values mean tight binding; settings: protein: recombinant; tags: N-terminal polyhistidine and DsRed monomer fusion (pET32a); label: CyDye5-dUTP incorporated in the synthesized complementary strand; 3' TTTTT single-stranded linker to array surface; dsDNA, one strand shown
Outline: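 An Axon 4000B scanner gave the binding signal as per-feature fluorescence intensity in arbitrary units. This followed washing of a custom Agilent array that had been incubated for 1 h at 25 °C with 200 nM protein in PBS, 2% BSA, salmon testes DNA and 50 µM zinc acetate. The proteins were transcription factors fused at the N-terminus to polyhistidine and DsRed, expressed in E. coli BL21-CodonPlus and purified on Ni–NTA.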

Sequence of OsWRKY34 (Q0JBA9 entry or part of it): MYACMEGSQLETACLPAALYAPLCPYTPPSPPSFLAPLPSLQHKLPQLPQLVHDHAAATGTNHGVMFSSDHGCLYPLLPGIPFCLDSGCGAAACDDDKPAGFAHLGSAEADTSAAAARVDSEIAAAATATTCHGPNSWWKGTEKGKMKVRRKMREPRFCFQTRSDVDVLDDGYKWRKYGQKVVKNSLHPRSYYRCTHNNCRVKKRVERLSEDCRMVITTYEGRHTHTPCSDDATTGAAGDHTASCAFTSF

Sequence	binding signal
GATTCTACTGCCCCGTTGACTAATTGTCTTCGTCAGGATCCGGAGTCACCTAGTGCAG	17900 fluorescence intensity (a.u.)
GGGATGTCTTGGCTTTTTTTTTTTCTTCACCGAGCAATCGCGGAGTCACCTAGTGCAG	13400 fluorescence intensity (a.u.)
TATCCGATCCATGGCGTTCTCTTGAGTCCAGAGAGTATTTCGGAGTCACCTAGTGCAG	8460 fluorescence intensity (a.u.)
AGTTGGGCAGCAGTGGGTTGTGATATACTATGTGAATTATCGGAGTCACCTAGTGCAG	9100 fluorescence intensity (a.u.)
AGGGATAGATTGGCTTAGGGGCGGGTGGGTCTAGAGATTTCGGAGTCACCTAGTGCAG	27000 fluorescence intensity (a.u.)
CTCTCTCTGCTCGAGCCCGAGTAGCCCTCGTCGTCATTCTCGGAGTCACCTAGTGCAG	8950 fluorescence intensity (a.u.)
TCAGTCATCGTAAATTATTGTGATTTTTTAGGGAGGGGTGCGGAGTCACCTAGTGCAG	9130 fluorescence intensity (a.u.)
TCAGTGTTGAGTAGGGTTGGCAGGCGAGCACGCAGTAATGCGGAGTCACCTAGTGCAG	8190 fluorescence intensity (a.u.)
AGTGTTTGGTTTGAGGAGGACTAGTGGGGTGGTTTTTTGACGGAGTCACCTAGTGCAG	13900 fluorescence intensity (a.u.)
GGTGGGAGCACGATGCGGGACGTGGGGTGGGATCGGAAGCCGGAGTCACCTAGTGCAG	8590 fluorescence intensity (a.u.)
TTGGCCATGTTAATGTTTTACTGATCATCAATTTGGTTACCGGAGTCACCTAGTGCAG	8980 fluorescence intensity (a.u.)
TTTGCATTTATTTTTCATTGTTTCCGTCACTTTAGAAATTCGGAGTCACCTAGTGCAG	8260 fluorescence intensity (a.u.)
TCCGTAAATCCAACATGGCACTATTACCGCCGGCTTAAATCGGAGTCACCTAGTGCAG	56000 fluorescence intensity (a.u.)
GTTCCCAACGGTCACCTCGTCGTCGTTGCCAAATCTGCCACGGAGTCACCTAGTGCAG	8670 fluorescence intensity (a.u.)
CCCTTTCACATGTCACCTCTGACCCACAAACAAACCCTTTCGGAGTCACCTAGTGCAG	8210 fluorescence intensity (a.u.)
CTACCTCTATATTTTAATTTTAATGTATGACGTCGTTGACCGGAGTCACCTAGTGCAG	11100 fluorescence intensity (a.u.)
TTTCCGGTTTTTCCAATATTTTTCGATACCGTTTTCATTTCGGAGTCACCTAGTGCAG	12800 fluorescence intensity (a.u.)
CTCTCAGCCGGTCTATCAATTCCCCTTTCTGATACAATAACGGAGTCACCTAGTGCAG	9570 fluorescence intensity (a.u.)
CATCGACTACCTGCCATTCTTCTACTCCAGGGTCTTCTCGCGGAGTCACCTAGTGCAG	9510 fluorescence intensity (a.u.)
TGTTTTATTTTTAGGATACTTCTACCTTTTTTCGCTTTGACGGAGTCACCTAGTGCAG	9510 fluorescence intensity (a.u.)
TGTCTAGCTGCTCCGACCAGTCAACCGTTGAACGTTGACTCGGAGTCACCTAGTGCAG	14700 fluorescence intensity (a.u.)
GTTTGCATGTTAAGCTTTAGGATTTGGTGGGTTATAATTTCGGAGTCACCTAGTGCAG	10800 fluorescence intensity (a.u.)
CGAATGGTCAAACATATGAGAAAAAGTCAACGATGTCATCCGGAGTCACCTAGTGCAG	13900 fluorescence intensity (a.u.)
